± gives the standard deviation of the averaged measurements. Over roughly 25,000 sequences, “ln(normalized median fluorescence intensity)” has its median near 8.9; the highest 2% begin near 10. What follows is part of a selection rich in the highest values, with near analogues and random picks from the rest.
tested on: PfAP2-LT AP2 domain (GST-tagged); experiment: gcPBM binding intensity (ln(normalized median fluorescence intensity)); higher = stronger DNA binding
Outline: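 GST-tagged P. falciparum DNA-binding domains produced in E. coli were incubated for 1 h on an Agilent 4 × 180k array of primer-extended double-stranded 36-bp intergenic genomic probes with negative controls. Binding intensity is the highest Masliner-normalised natural-log median intensity across replicate spots of either probe orientation, with bound protein detected by Alexa488 anti-GST antibody at 488 nm.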

Sequence | gcPBM binding intensity (ln)
TATACGCATATATACACACACATATATATATATATA [CACACA_site3416] | 10.1 ± 0.11
GGAACGTTCATATTTCCACACACAAAAAATAAATAT [CACACA_site9101] | 9.31 ± 0.57
ATAAATAAATAAGTACATATATATATGTATATATAT [TGCATGCA_negctrl_site223] | 9.05 ± 0.42
TTATATTATGGACACACACACAAAAAAAAAAAAAAA [CACACA_site7744] | 9.32 ± 0.51
AGCTCGGAAAAATTAGCATGCAAAAAAAAAAAAAAA [TGCATGCA_site658] | 8.59 ± 0.58
ACACATACTAAAATGTTGTGAAATATGATAATGTGA [CACACA_negctrl_site851] | 9.11 ± 0.47
AGTATACAGATATATACACACATATATATATATATA [CACACA_site4323] | 9.935 ± 0.021
TATATATATATATGTACACACACACCGATAAATAAA [CACACA_site8041] | 9.69 ± 0.15
TACACATACAGACATACACACATACCCATATACTCA [CACACA_site5037] | 9.6 ± 0.41
CATAATACAGATAACACACACAATTATACATAAAAT [CACACA_site5742] | 9.59 ± 0.39
GTTATAGAAGCATTCACACACACACCCACATACACA [CACACA_site1465] | 10.1 ± 0.11
TCATTTCAATACACAAGTACGTATATGGTTATATTG [XGTACX_site6021] | 8.82 ± 0.4
AGAATAAAAAGGAACACACACACACGCATATAAATA [CACACA_site7659] | 10.1 ± 0.39
AAAAAAAAAAAAAACACACACACACCCATAAATATA [CACACA_site151] | 10.2 ± 0.15
CATATATAAATATATACACACATACATACATACATA [CACACA_site5988] | 9.36 ± 0.4
ATTATGTGCCAATACACACACACATATATATATATA [CACACA_site468] | 10.38 ± 0.078
CCTTTAAGCAAAAACACACACACATATTTATTTATA [CACACA_site6294] | 9.41 ± 0.3
CACGCATACGGACACACACACACACCGATATATATA [CACACA_site4521] | 9.89 ± 0.33
AAAAAAAAAAGACACACACACATATTTATTTATATA [CACACA_site6484] | 9.67 ± 0.4
TAATTAACCTATGCATTCATATAGATACATAAATAT [CACACA_negctrl_site885] | 8.72 ± 0.51
TATATACATATATGTACACACATTACAGATGTACAT [CACACA_site966] | 9.21 ± 0.38
TACAGACTAAAATACACACACACACGCACATATATA [CACACA_site7875] | 10.2 ± 0.18
AATGGTCTTTTCAACACACGTACATAAAAATATTAT [CACACA_site2571] | 8.79 ± 0.44
TAATTATGCAGACACACACACACACCCAACTAAAAA [CACACA_site2569] | 9.96 ± 0.23

Sequence | gcPBM binding intensity (ln)
TATATTTGGAAAACATGTACATATAACAATATGTAA [XGTACX_site324] | 8.71 ± 0.34
AAAAAAAAAAAAAAAACACACATATATATATAATAT [CACACA_site1159] | 8.96 ± 0.42
CGCACCCAAATATATACACACATATATATATATATA [CACACA_site1651] | 10.1 ± 0.16
AATAAATTTAGACACACACACACATATAAATAAATA [CACACA_site6531] | 10.1 ± 0.23
ACAAGAACAGAACGTACACACACATATATATATATA [CACACA_site9143] | 10.175 ± 0.0071
AACCTATCTATAGGAACAATATATATATATATAATT [CACACA_negctrl_site1707] | 8.98 ± 0.33
ACATGTAATATAATGTGTACATATACAAAGGTATAT [XGTACX_site4145] | 9.34 ± 0.59
TAAATTAAAAAAAATACACACACACCGACACATATA [CACACA_site9084] | 9.84 ± 0.26
AACAAATTAATTCTAGTGCAGGACGTATTTGTGTAC [GTGCAC_site9907] | 8.88 ± 0.36
AATAGAATAATCCTTACACACACACCCACACGAATA [CACACA_site8053] | 9.87 ± 0.16
AGGAATATAAAGTGCACACATAATTTGGGGGCAAAA [CACACA_site258] | 9.25 ± 0.44
AATTAATAACAAAATAAACACACATATATAAATACA [CACACA_site8456] | 9.03 ± 0.38
AAAATTTATAAAAGCACACAAAATAAAAAAAAATGA [CACACA_site1491] | 8.88 ± 0.46
TAATAAAGTGAATAATGTACATTTTATTTATTATAT [XGTACX_site6614] | 8.62 ± 0.45
AAATTATAATATAATACACACATAAAAAAAAAATCA [CACACA_site3634] | 9 ± 0.44
TACAGACATACATACACACATACATACAGACATACA [CACACA_site1941] | 9.43 ± 0.38
CATATACACGAACACACACACACACGCACAAAAAAA [CACACA_site6376] | 10.1 ± 0.24
GTAGACTGAAACCACACACACATATATAAATATATT [CACACA_site6433] | 9.68 ± 0.38
AATACCCATATCTTCACACATACATAATAAATTATA [CACACA_site5367] | 8.81 ± 0.36
TTGAAAATACAAAATTGTACAAAGATTTAAATAAAA [XGTACX_site1182] | 8.7 ± 0.49
TAATAAATAAATGACACACACACACGCAAAAAAAAA [CACACA_site7275] | 9.94 ± 0.19
TTTTATTTATCATACACACACAGAAAAAAAAAAAAA [CACACA_site158] | 8.89 ± 0.32
GTTCATAAATTAAACACACACACACGGCTGGATACC [CACACA_site7545] | 9.79 ± 0.26
TGAAGCAAAAACAAAACACACATATAAATAAATAAA [CACACA_site3925] | 9.15 ± 0.52

Sequence | gcPBM binding intensity (ln)
AGGCTATAATACCATACACACATTTATAAAATAACA [CACACA_site6990] | 9.07 ± 0.42
ATATATATGAAACACACACACAAAAAAAAAAAAAAA [CACACA_site3647] | 9.45 ± 0.57
TATATATAGAAACACACACACAAAAAAAAAAAAAAA [CACACA_site1506] | 9.15 ± 0.46
TGGAGATTTTTAAAGACACACAGGTAAGAATAATAA [CACACA_site1582] | 8.77 ± 0.47
ATATATTAATATGTGTGTACTTAACCATTCATATGT [XGTACX_site7395] | 9.1 ± 0.4
TACGTAAAAATAGGACGTACTTATTTAGAAACCATA [XGTACX_site2498] | 8.72 ± 0.49
AAAAAAAAAAAAAACACACACATATATATATATATA [CACACA_site1891] | 10.1 ± 0.37
AATATACAAAATATCACACATATAAAATAATATATA [CACACA_site6067] | 8.88 ± 0.45
AAAATACACGCATACACACACACACCCACCCATATA [CACACA_site639] | 10.4 ± 0.14
AAAAATAACATATAAACACACATATATATATATATA [CACACA_site3802] | 9.825 ± 0.0071
AAATAACACATATATACACACATATAACTATAATAT [CACACA_site7298] | 9.29 ± 0.4
TATATTTATATATGTTGTACTCTCCAATAATATTCC [XGTACX_site4438] | 8.76 ± 0.52
CACACCCACCAACACACACACACACCCACCCATATA [CACACA_site366] | 10.3 ± 0.12
TATATAAATAGATACACACATACATACATACATACA [CACACA_site260] | 9.61 ± 0.37
AGTATTATATATATATGTACATAATATACATATATA [XGTACX_site8514] | 8.73 ± 0.36
TAAATACAGACATATACACACATATATATATATATA [CACACA_site4382] | 9.925 ± 0.0071
AACAATCAAATAGACACACACACACCCAAACATAAA [CACACA_site2757] | 10.1 ± 0.11
CTGTTTAAAATATAAACACACATTGTTTGCTTTAGA [CACACA_site1301] | 8.71 ± 0.4
TAAATGTCTTCAATGAAGTGGAAATGCTGTTATATA [CACACA_negctrl_site1155] | 8.54 ± 0.31
CACGCATACAGACACACACACACACCGATATATATA [CACACA_site8113] | 10.1 ± 0.37
ATAATTTGGAAACACACACACACACCCACATATATA [CACACA_site2286] | 10.28 ± 0.064
TACTATAACAGACATACACACAAAAAAAAAAAAAAA [CACACA_site538] | 9.03 ± 0.47
GGTAATTATTTTGGTTGTACTCAAATATATAATATT [XGTACX_site291] | 8.89 ± 0.23
GGAAATTAACAGAACACAATGTAACAATTTCTAACA [CACACA_negctrl_site1250] | 8.85 ± 0.4

Sequence | gcPBM binding intensity (ln)
ACAAGAATACACCACGCACACACACTAGAGAAAAAA [CACACA_site9276] | 10.1 ± 0.54
GATGATACAAAGTAATGTACATAAATACACATATTG [XGTACX_site3177] | 9.03 ± 0.44
TACACATACACATACACACGCATAGAAACATACGAA [CACACA_site2137] | 9.48 ± 0.33
TGAACACCCACAAATACACACAAAAAAAATAAATAA [CACACA_site248] | 9.28 ± 0.51
AACAAAAAAACAAACACACACACACGCATATTTATA [CACACA_site7680] | 10.2 ± 0.29
TAAATTTATAGACACACACACATATAAATAAATATA [CACACA_site6530] | 9.71 ± 0.22
TAAAAAGGAAGACACACACACACATATATAAATATA [CACACA_site7657] | 10.2 ± 0.34
AAAAAAAACAGACACACACACATACAAAATATATAT [CACACA_site1449] | 9.79 ± 0.3
TTCATTTTTTAAGCATCACACACGAAAGAACAAAGT [CACACA_site1122] | 8.98 ± 0.33
AACTTTTAGAAGAACACACACATATAGATTATGACC [CACACA_site6256] | 9.24 ± 0.33
AAAAAAAATCAAATGGGTACTTATTCTTAATAATAT [XGTACX_site3792] | 8.61 ± 0.33
TTTTTTCTTTTATGTGAAATGTAATATTGTTATATA [GTGCAC_negctrl_site715] | 8.51 ± 0.52
AAATAAAACAAACACACACACACATACACAAAAAAA [CACACA_site3849] | 10.12 ± 0.035
TAAAAAAAAACATATACACACAAAAACGTACACATA [CACACA_site1354] | 9.31 ± 0.3
TATATATAATTATAAGAACACACATATATATATATA [CACACA_site8786] | 9.46 ± 0.36
AAAAATTTGGCATACACACACACACCGACACAGACA [CACACA_site4489] | 10 ± 0.23
CAAAAAAAATAAAACACACACACAAAAAAATAAAAA [CACACA_site466] | 9.84 ± 0.31
TATGAACACAGACACACACACAAAAAAAAAAAAAAA [CACACA_site7037] | 9.18 ± 0.56
AAAAAAAAAAAAAAAACACACATATATATATATATA [CACACA_site2436] | 10.095 ± 0.0071
ATAATTTTATATAAATGTACATACATTTTTATTATA [XGTACX_site7368] | 8.61 ± 0.4
CATATGTATATGACTACACACAAGGGTGTACATATA [CACACA_site1164] | 9.2 ± 0.38
AAAAAAAACATACATACACACACATAAATATATATA [CACACA_site8864] | 9.72 ± 0.23
AAAATTAACCGTAACACACACACATATATATATATA [CACACA_site3964] | 9.96 ± 0.28

— the supplement of paper PMC11417369
